Experimental data published in PubChem BioAssay (EPA / NIEHS).
Several values for one entry are separate records, joined by “and”; a condition that tells them apart may be missing. Equal entries are not always repeated. Where a structure was tested more than once in an assay, its records may differ in their call. Activity calls are given as the source filed them. The calls were made as follows: active = hit-call score of the fitted dose curve at least 0.9, where 1 is the maximum; inactive = score below 0.9.

Experiment: APR_HepG2_P-H2AX_24hr: Apredica 24-hour HepG2 Assay for H2AX Phosphorylation (AID 2282920)
Details: high-content imaging, actives raise or lower the signal
Protocol: APR_HepG2_24hr is a cell-based, multiplexed-readout assay that uses HepG2, a human liver cell line, with measurements taken at 24 hours after chemical dosing in a 384-well plate.APR_HepG2_P-H2AX_24hr is one of 10 assay component(s) measured or calculated from the APR_HepG2_24hr assay. It is designed to make measurements of dna content, a form of viability reporter, as detected with fluorescence intensity signals by HCS Fluorescent Imaging technology.Data from the assay component APR_HepG2_P-H2AX_24hr was analyzed into 1 assay endpoint. This assay endpoint, APR_HepG2_P-H2AX_24hr, was analyzed with bidirectional fitting relative to DMSO as the negative control and baseline of activity. Using a type of viability reporter, measures of protein for gain or loss-of-signal activity can be used to understand the signaling at the pathway-level as they relate to the gene . Furthermore, this assay endpoint can be referred to as a primary readout, because this assay has produced multiple assay endpoints where this one serves a signaling function. To generalize the intended target to other relatable targets, this assay endpoint is annotated to the dna binding intended target family, where the subfamily is cellular response to DNA damage stimulus.
Cells were treated with dimethyl sulfoxide (DMSO) as a solvent control at a final concentration of 0.5% v/v or with compounds in DMSO with a resulting final DMSO concentration of 0.5% v/v. Compound treatment was done at concentrations of 0.39, 0.78, 1.56, 3.12, 6.24, 12.5, 25, 50, 100, and 200 uM in duplicate on each plate. Cells were treated with compounds for 1, 24, or 72 hr. Carbonyl […] m-chloro-phenylhydrazone (CCCP) and taxol were used as positive controls for mitochondrial function and cytoskeletal stability, respectively; DMSO served as the negative control for this experiment. Cells were fixed by the direct addition of 50 uL formaldehyde in Hank's Balanced Salt Solution (HBSS) to a final concentration of 3.7%. After incubation in the fixation medium for 30 min at room temperature (293-298 K), cells were rinsed twice with HBSS and treated with cell permeabilization buffer (16 uL of 0.5% Triton X-100) for 10 min at room temperature (293-298 K) before labeling. For mitochondrial membrane potential and mitochondrial measurements, pre-fixed cells were incubated with 50 uL of MitoTracker Red CMXRos (Invitrogen) at a concentration of 250 nM for 30 min before fixation. In the remaining cases, post-fixed cells were labeled by incubation with a multiplexed mixture of primary antibodies in HBSS for 60 min at room temperature (293-298 K) to detect immunoreactivity of c-Jun (1:500), phospho-histone H3 (1:100), phospho-histone H2A.x (1:200), p53 (1:400), alpha-tubulin (1:200) and Hoechst 33342 (2 ug/mL). Cells were labeled for multiplexed imaging on two separate plates: a) Hoechst 33342, MitoTracker Red, phospho-histone H3, and alpha-tubulin, and b) Hoechst 33342, phospho-histone H2A.x, and c-Jun. A final rinse with HBSS (50 uL) was performed before analysis. The primary and secondary antibodies for the proteins were phospho-histone H3 (rabbit anti-phospho-histone H3 and FITC-donkey anti-rabbit IgG), phospho-histone H2A.x (mouse anti-phospho-histone H2A.x and FITC-donkey anti-mouse IgG), c-Jun (rabbit anti-phospho-c-Jun and Cy3-donkey anti-rabbit IgG), p53 (sheep anti-p53 and Cy5-donkey anti-sheep IgG), alpha-tubulin (mouse anti-alpha-tubulin and Cy5-donkey anti-mouse IgG). These antibodies are available as the CellCiphr HepG2 assay kit (Millipore).Digital images of each well were captured using a Cellomics ArrayScan VTI (Thermo Scientific Cellomics) (0.8 NA objective, 0.63x optical coupler, and XF-93 filter set) at 20x magnification. The images were acquired using the autofocus feature of the ArrayScan instrument, which entails the following steps. First, the camera focuses on channel 1 (Hoechst 33342), where nuclei are identified. Second, a Z offset of 1 um is used for capturing mitochondria (MitoTracker Red). […]

Row | Structure (SMILES) | outcome | AC50
1 | CS/C(C)=N/OC(=O)N(C)SN(C)C(=O)O/N=C(\C)SC | inactive | –
2 | Cc1ccc(-c2c(Cl)nc(C#N)n2S(=O)(=O)N(C)C)cc1 | inactive | –
3 | CNC(=S)S | – | 32.9 µM (active)
4 | CCON=C(CC)C1=C(O)CC(c2c(C)cc(C)cc2C)CC1=O (stereo not given) | inactive | –
5 | Cc1c(F)c(F)c(COC(=O)C2C(/C=C(\Cl)C(F)(F)F)C2(C)C)c(F)c1F (stereo not given) | inactive | –
6 | CCNc1nc(Cl)nc(NCC)n1 | inactive | –
7 | N#CC(CCc1ccc(Cl)cc1)(Cn1cncn1)c1ccccc1 (stereo not given) | – | 111 µM (active)
8 | CC1COC(Cn2cncn2)(c2ccc(Oc3ccc(Cl)cc3)cc2Cl)O1 (stereo not given) | inactive | –
9 | CCNc1nc(Cl)nc(NC(C)C)n1 | inactive | –
10 | C=CCC1=C(C)[C@@H](OC(=O)[C@@H]2[C@@H](C=C(C)C)C2(C)C)CC1=O | – | 118 µM (active)
11 | Fc1ccc(Oc2ccnc3cc(Cl)cc(Cl)c23)cc1 | – | 100 µM (active)
12 | CCCCNC(=O)OCC#CI | inactive | –
13 | O=C(O)COc1nc(Cl)c(Cl)cc1Cl | inactive | –
14 | COc1nc(C)nc(NC(=O)NS(=O)(=O)c2ccccc2Cl)n1 | inactive | –
15 | CC1=C(C(=O)Nc2ccccc2)SCCO1 | inactive | –
16 | O=C(Nc1ccccc1)Nc1ccnc(Cl)c1 | inactive | –
17 | Oc1ccccc1-c1ccccc1 | inactive | –
18 | COc1nc(NC(C)C)nc(NC(C)C)n1 | inactive | –
19 | CC(C)Oc1cc(-n2nc(C(C)(C)C)oc2=O)c(Cl)cc1Cl | inactive | –

Row | Structure (SMILES) | outcome | AC50
20 | CNC(=O)ON=CC(C)(C)SC | inactive | –
21 | CC(Oc1ccc(Cl)cc1Cl)C(=O)O (stereo not given) | inactive | –
22 | CON(C)C(=O)Nc1ccc(Cl)c(Cl)c1 | inactive | –
23 | CCCN(CCC)c1c([N+](=O)[O-])cc(S(N)(=O)=O)cc1[N+](=O)[O-] | inactive | 31.7 µM (active) and 35.9 µM (active)
24 | CC(C)(C)c1ccc(CSc2cnn(C(C)(C)C)c(=O)c2Cl)cc1 | inactive | –
25 | CC(C)C1(C)N=C(c2nc3ccccc3cc2C(=O)O)NC1=O (stereo not given) | inactive | –
26 | CCCC1COC(Cn2cncn2)(c2ccc(Cl)cc2Cl)O1 (stereo not given) | inactive | –
27 | COP(=S)(OC)Oc1nc(Cl)c(Cl)cc1Cl | inactive | –
28 | CCOC(=O)CC(SP(=S)(OC)OC)C(=O)OCC (stereo not given) | inactive | –
29 | OC(c1ccc(Cl)cc1)(c1cncnc1)c1ccccc1Cl (stereo not given) | inactive | –
30 | COC(=O)c1ccccc1C(=O)OC | inactive | –
31 | CCOc1cc(Oc2ccc(C(F)(F)F)cc2Cl)ccc1[N+](=O)[O-] | inactive | –
32 | COc1ccc(C(c2ccc(OC)cc2)C(Cl)(Cl)Cl)cc1 | inactive | –
33 | COC(=O)N(OC)c1ccccc1COc1ccn(-c2ccc(Cl)cc2)n1 | inactive | –
34 | C=CCC1=C(C)C(OC(=O)C2C(C=C(C)C)C2(C)C)CC1=O (stereo not given) | inactive | 38.1 µM (active)
35 | CO/C=C(/C(=O)OC)c1ccccc1Oc1cc(Oc2ccccc2C#N)ncn1 | inactive | –
36 | CCCCC(CC)COC(=O)c1ccccc1C(=O)OCC(CC)CCCC (stereo not given) | inactive | –
37 | CN(C)C(=S)SSC(=S)N(C)C | – | 1.78 µM (active)
38 | C=CC1(C)OC(=O)N(c2cc(Cl)cc(Cl)c2)C1=O (stereo not given) | inactive | –
